Assay outcomes as filed in PubChem.
The list is not random: actives were taken first. Their share in the collection is about 3.5%.
FBA Mtb inh: Mtb FBA enzyme inhibitors, primary screen, biochemical, fluorescence, strain H37Rv. purified M. tuberculosis FBA, fluorescence read-out. inhibition, % at 1 µM. 2.3% of 360,000 active. AID 588726, 2011; in the data active = inhibition above about 27%;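 also: 0% = vehicle and 100% = reference inhibitor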
GDH-TPI counter: GDH-TPI coupling enzyme inhibitors, primary screen, artefact control for M. tuberculosis FBA inhibitor project, biochemical, absorbance, full deck | AID 588335, 2011 | 1.2% of 360,000 active | inhibition, % at 4.8 µM | GDH-TPI coupled enzyme counterscreen, NADH absorbance; in the data active = inhibition above about 30%;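 also: 0% = DMSO wells and 100% = wells lacking the enzyme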
Mtb betalactam: beta-lactam sensitization of Mtb H37Rv, H37Rv; inhibition, % at 25 µM; M. tuberculosis H37Rv growth with meropenem, percent inhibition; AID 434955, 2010; 0.27% of 330,000 active; call rule not given here;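 also: growth measured after seven days incubation then overnight dye step; 0% = bacteria only wells and 100% = bacteria with antibiotic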
Rv3671c protease: Rv3671c serine protease inhibitors, primary screen, biochemical, fluorescence polarization, M. tuberculosis H37Rv; P9WHR9; inhibition, % at 5.96 µM; 0.048% of 320,000 active; in the data active = inhibition above about 38%;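 also: extracellular domain of Rv3671c used as enzyme; 0% = enzyme with DMSO and 100% = no enzyme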
Target sequence (P9WHR9 whole entry, looked up, the tested form may be a part): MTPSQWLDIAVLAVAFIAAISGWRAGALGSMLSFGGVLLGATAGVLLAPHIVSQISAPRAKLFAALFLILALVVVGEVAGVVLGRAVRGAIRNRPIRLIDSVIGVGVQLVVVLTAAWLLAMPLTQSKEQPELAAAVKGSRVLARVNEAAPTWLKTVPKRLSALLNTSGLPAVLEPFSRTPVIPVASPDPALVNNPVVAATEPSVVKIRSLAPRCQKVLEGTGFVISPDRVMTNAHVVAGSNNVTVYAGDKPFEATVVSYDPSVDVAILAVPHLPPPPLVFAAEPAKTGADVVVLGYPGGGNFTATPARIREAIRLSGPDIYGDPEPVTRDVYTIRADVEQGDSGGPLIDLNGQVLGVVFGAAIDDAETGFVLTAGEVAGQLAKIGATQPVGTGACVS
Mtb UGM inh: M. tuberculosis UGM enzyme inhibitors, primary screen, biochemical, fluorescence polarization, single point; AID 504406, 2011; 0.06% of 320,000 active; purified UGM, fluorescence polarization probe displacement; UDP-galactopyranose mutase (Mycobacterium tuberculosis (strain ATCC 25618 / H37Rv)), …; inhibition, % at 10 µM; in the data active = inhibition above about 10%, passing the limit was not always enough
An asterisk follows results filed as active.

Nc1nnc(-c2ccccc2Cl)s1 was read as FBA Mtb inh 12.8, GDH-TPI counter 2.2, Mtb betalactam 28.3, Rv3671c protease 0.5 and Mtb UGM inh -1.9.
For CCOc1ccc(NC(=O)COc2ccc(C(=O)NC(C)c3ccc(S(N)(=O)=O)cc3)cc2OC)cc1 (stereo not drawn) the results were FBA Mtb inh -2.9, GDH-TPI counter 3.6, Mtb betalactam -8.8, Rv3671c protease -5.9 and Mtb UGM inh 1.6.
Cc1cc(NC(=O)C2CC(=O)N(c3ccccc3)C2)no1 (stereo not drawn) was read as FBA Mtb inh -0.7, GDH-TPI counter 1.1, Mtb betalactam -10.9, Rv3671c protease -11.7 and Mtb UGM inh 1.5.
CC1Cc2cc(/C(O)=C3/C(=O)C(=O)N(CCCn4ccnc4)C3c3ccc([N+](=O)[O-])cc3)ccc2O1 (stereo not drawn) was read as FBA Mtb inh 2.1 and GDH-TPI counter 12.6.
C/C(=N\NC(=O)c1cc(-c2cccnc2)nc2ccccc12)c1ccc(O)cc1O was read as FBA Mtb inh -0.7, GDH-TPI counter 34.9*, Mtb betalactam 15.0, Rv3671c protease 5.4 and Mtb UGM inh 2.9.
Screening C=CCN(C(=O)c1csnn1)C(C(=O)NC(C)(C)C)c1ccncc1 (stereo not drawn) returned FBA Mtb inh 1.4, GDH-TPI counter -6.0, Mtb betalactam -2.1, Rv3671c protease 0.9 and Mtb UGM inh -0.2.
Cc1nc2ccccn2c(=O)c1NC(=O)COc1ccccc1 was read as FBA Mtb inh 4.8 and GDH-TPI counter 31.0*.
Cc1ccc(CNC(=O)c2cc3c(=O)n4ccccc4nc3n(CC3CCCO3)c2=N)cc1 (stereo not drawn) was read as FBA Mtb inh active, GDH-TPI counter 3.4, Mtb betalactam -0.8, Rv3671c protease -5.6 and Mtb UGM inh -0.4.
Screening O=C(CCC(=O)N1CCOc2ccccc21)NC1CCCCCC1 returned FBA Mtb inh 1.5, GDH-TPI counter -1.0, Mtb betalactam 1.7, Rv3671c protease -6.2 and Mtb UGM inh 1.7.
`O=c1c2c(nc3n1CCCCC3)-c1ccccc1CC21CCCCC1` gave FBA Mtb inh 0.7, GDH-TPI counter 6.5, Mtb betalactam 23.3, Rv3671c protease -4.8 and Mtb UGM inh 1.0.
`CCOC(=O)c1sc(=S)n(-c2ccccc2)c1N` gave FBA Mtb inh -3.3, GDH-TPI counter 34.4*, Mtb betalactam -3.3, Rv3671c protease 11.1 and Mtb UGM inh -0.8.
CC(=O)c1sc(NC(=O)COc2ccccc2)nc1C was read as FBA Mtb inh -2.1, GDH-TPI counter 10.4, Mtb betalactam 12.7, Rv3671c protease 8.3 and Mtb UGM inh -0.1.
`COc1ccc(S(=O)(=O)NCCC(=O)OCc2cc(=O)oc3cc(C)ccc23)cc1[N+](=O)[O-]` gave FBA Mtb inh 1.4 and GDH-TPI counter 6.0.
CC(C)Oc1ccc(C(=O)Nc2cc(S(=O)(=O)N3CCOCC3)ccc2N2CCOCC2)cc1 was read as FBA Mtb inh -6.0 and GDH-TPI counter -5.6.
CCCc1cc(=O)oc2cc(C)cc(OCc3nn[nH]n3)c12 was read as FBA Mtb inh 128.3*, GDH-TPI counter 9.4, Mtb betalactam -11.3, Rv3671c protease 3.7 and Mtb UGM inh -1.3.
`CCCN(CCC)CCCNC(=O)c1ccc(CS(=O)(=O)c2c(Cl)cccc2Cl)o1` gave FBA Mtb inh 1.9, GDH-TPI counter -5.6, Mtb betalactam -5.0, Rv3671c protease -6.2 and Mtb UGM inh -1.1.
For O=C(NN1C(=O)/C(=C/c2cc([N+](=O)[O-])ccc2O)SC1=S)c1ccccc1O the results were Mtb betalactam 28.0, Rv3671c protease 51.7* and Mtb UGM inh 2.2.
Screening Cc1ccc(S(=O)(=O)Nc2ccc3c(c2)OCCO3)c(C)c1NS(C)(=O)=O returned FBA Mtb inh -1.0, GDH-TPI counter -8.4, Mtb betalactam 1.3, Rv3671c protease 0.9 and Mtb UGM inh -2.4.
Screening CCC(C)n1c(SCC(=O)NC2CCCC2)nc2ccccc2c1=O (stereo not drawn) returned FBA Mtb inh -1.4, GDH-TPI counter -3.6, Mtb betalactam 3.1, Rv3671c protease 1.4 and Mtb UGM inh -1.9.
Cc1nn(C)c(C)c1-c1c(C#N)c(N)nc2c1CCCCCC2 was read as FBA Mtb inh 46.5*, GDH-TPI counter 16.4, Mtb betalactam 17.3, Rv3671c protease -7.5 and Mtb UGM inh 0.0.
Screening NS(=O)(=O)c1ccc(NC(=O)COC(=O)/C(=C/c2cccs2)c2cccs2)cc1 returned FBA Mtb inh -2.8, GDH-TPI counter 42.0*, Mtb betalactam 2.8, Rv3671c protease -60.1 and Mtb UGM inh -2.1.
For O=C1c2ccccc2NC(c2c(Cl)cccc2Cl)N1Cc1ccccc1 (stereo not drawn) the results were FBA Mtb inh 25.6, GDH-TPI counter 1.7, Mtb betalactam 3.6, Rv3671c protease -7.0 and Mtb UGM inh 2.6.
`CCN(CC)c1ccc(C=Nc2ccc(C#N)cc2)c(O)c1` gave FBA Mtb inh -1.5, GDH-TPI counter 44.7*, Mtb betalactam 27.3, Rv3671c protease -14.0 and Mtb UGM inh 0.2.
`CCCNC(=O)c1cc2c3ccccc3n(C)c2s1` gave FBA Mtb inh 4.1, GDH-TPI counter 22.5, Mtb betalactam -21.1, Rv3671c protease -14.7 and Mtb UGM inh 3.5.
For Cc1ccc(S(=O)(=O)c2c(N)n(CCCO)c3nc4ccccc4nc23)cc1 the results were FBA Mtb inh 143.2*, GDH-TPI counter 21.2, Mtb betalactam -7.1, Rv3671c protease -64.3 and Mtb UGM inh 1.5.
`Cc1ccc(-c2nc3ccccc3nc2Cl)cc1` gave FBA Mtb inh 1.4, GDH-TPI counter 2.5, Mtb betalactam 5.6, Rv3671c protease -8.6 and Mtb UGM inh 4.7.
For CC(C)(C)OC(=O)N(Cc1ccccc1)Cc1ccc(OCc2cccc(NC(=O)C3CC3)c2)cc1 the results were FBA Mtb inh 1.6 and GDH-TPI counter 13.2.
Screening CC1NC(=O)c2cccnc2-n2c1nc1cc(F)c(F)cc1c2=O (stereo not drawn) returned FBA Mtb inh -1.7 and GDH-TPI counter -5.2.
For COc1cc(/C=N/NC(=S)Nc2cccc(C(=O)O)c2)ccc1O the results were FBA Mtb inh 3.5, GDH-TPI counter 32.2*, Mtb betalactam -3.2, Rv3671c protease -15.3 and Mtb UGM inh 2.7.
For CCOc1ccccc1/C=C\c1nc(O)c([N+](=O)[O-])c(=O)[nH]1 the results were FBA Mtb inh -0.8, GDH-TPI counter 37.4*, Mtb betalactam 0.9, Rv3671c protease -0.8 and Mtb UGM inh -1.1.
